Laboratory results published in PubChem BioAssay (NCATS).
Results filed as inconclusive are left out. The source made the active and inactive calls. Unless noted, calls come from the whole dose curve; as a rule, active = well fitted curve in the direction sought with a large enough effect; inconclusive = small, poorly fitted or top-dose-only effect, or another doubt; inactive = no such curve, though single readings can be large; an effect the other way counts as inactive or inconclusive.

Assays:
[1] = P-glycoprotein substrates identified in KB-8-5-11 adenocarcinoma cell line, qHTS therapeutic library screen (AID 1346987); note: series mostly up to about 44 µM; % is set by controls: 0 for no effect and ±100 for the full control effect; nearly all actives have a fitted effect of over 65% in size
Outline: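 Compounds are pinned in dose-response onto KB-8-5-11 cells (500 cells/well, colchicine-free medium) and left 72 h at 37 degree C. CellTiter-Glo luminescence then yields AC50 values.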

[2] = NS1 protein of Zika virus - qHTS assay to identify small molecule inhibitors in human HEK 293 cells (AID 1347053);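 note: series mostly up to about 46 µM; plate controls were infected untreated cells for no effect and uninfected cells for full effect; nearly all actives have a fitted effect of over 55% in size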
Outline: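 Read-out is a two-antibody TR-FRET for ZIKV NS1, normalized between uninfected cells and infected cells. Compound added 1 h before MR766 infection at MOI 0.5; human HEK 293 cells incubated 24 h, 37 C.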

[3] = qHTS for Inhibitors of the Functional Ribonucleoprotein Complex (vRNP) of Lassa (LASV) Arenavirus: LASV Primary Screen - GLuc reporter signal (AID 1347082; calls by dose curve; tested in HEK293 reporter line; note: series mostly up to about 57 µM; % is set by controls: 0 for no effect and ±100 for the full control effect; nearly all actives have a fitted effect of over 60% in size)
[4] = qHTS for Inhibitors of the Functional Ribonucleoprotein Complex (vRNP) of Lassa (LASV) Arenavirus: Viability assay - alamar blue signal for LASV Primary Screen (AID 1347083; calls by dose curve; tested in HEK293 reporter line; note: series mostly up to about 57 µM; % is set by controls: 0 for no effect and ±100 for the full control effect; nearly all actives have a fitted effect of over 80% in size)
[5] = qHTS for Inhibitors of the Functional Ribonucleoprotein Complex (vRNP) of Lymphocytic Choriomeningitis Arenaviruses (LCMV): Viability assay - alamar blue signal for LCMV Primary Screen (AID 1347085; calls by dose curve; tested in HEK293 reporter line; note: series mostly up to about 57 µM; % is set by controls: 0 for no effect and ±100 for the full control effect; nearly all actives have a fitted effect of over 80% in size)
[6] = target: Nucleoprotein (Lymphocytic choriomeningitis virus (strain Armstrong)) (UniProt P09992); experiment: qHTS for Inhibitors of the Functional Ribonucleoprotein Complex (vRNP) of Lymphocytic Choriomeningitis Arenaviruses (LCMV): LCMV Primary Screen - GLuc reporter signal (AID 1347086; calls by dose curve; note: series mostly up to about 57 µM; % is set by controls: 0 for no effect and ±100 for the full control effect; nearly all actives have a fitted effect of over 70% in size)
Chain of Nucleoprotein (Lymphocytic choriomeningitis virus (strain Armstrong)) (P09992 whole entry, looked up): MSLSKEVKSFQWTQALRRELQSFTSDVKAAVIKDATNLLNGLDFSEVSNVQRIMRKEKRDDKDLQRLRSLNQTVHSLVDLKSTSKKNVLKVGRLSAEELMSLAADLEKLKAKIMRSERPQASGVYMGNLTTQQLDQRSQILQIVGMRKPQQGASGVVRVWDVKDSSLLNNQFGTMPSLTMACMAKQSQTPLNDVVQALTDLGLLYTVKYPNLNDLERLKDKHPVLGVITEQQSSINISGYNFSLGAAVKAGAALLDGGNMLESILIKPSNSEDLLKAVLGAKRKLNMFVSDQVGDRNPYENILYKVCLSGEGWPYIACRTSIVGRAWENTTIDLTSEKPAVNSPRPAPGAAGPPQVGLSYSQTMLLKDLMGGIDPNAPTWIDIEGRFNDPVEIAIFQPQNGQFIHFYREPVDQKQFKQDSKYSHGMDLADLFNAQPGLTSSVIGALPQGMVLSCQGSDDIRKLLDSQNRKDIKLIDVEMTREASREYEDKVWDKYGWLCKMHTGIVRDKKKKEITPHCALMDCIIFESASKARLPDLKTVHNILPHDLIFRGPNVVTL

[7] = qHTS of pediatric cancer cell lines to identify multiple opportunities for drug repurposing: Primary screen for TC32 cells (AID 1347089); note: % is set by controls: 0 for no effect and ±100 for the full control effect; nearly all actives have a fitted effect of over 60% in size
Outline: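 Luminescent ATP read-out (CellTiter-Glo) of metabolically active TC32 cells after 48 h exposure. Concentration-response curves came from 11-point (MIPE, 0.78 nM–46 µM) or 8-point (NPC, 0.59 nM–46 µM) primary titrations; follow-up used 11 points.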

[8] = qHTS of pediatric cancer cell lines to identify multiple opportunities for drug repurposing: Primary screen for DAOY cells (AID 1347090); note: nearly all actives have a fitted effect of over 55% in size; note: potency is the fitted concentration of half-maximal effect
Outline: (§1)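 Viability measured as metabolically active cells via CellTiter-Glo luminescence following 48 hours of compound exposure, 11-point dilutions in confirmatory testing. 500-1,000 cells/well plated 5 hours before dosing; controls were DMSO and 2.3 µM bortezomib.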

[9] = qHTS of pediatric cancer cell lines to identify multiple opportunities for drug repurposing: Primary screen for SJ-GBM2 cells (AID 1347091);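 note: plate controls were DMSO neutral control for no effect and bortezomib for full effect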
Outline: as §1

[10] = qHTS of pediatric cancer cell lines to identify multiple opportunities for drug repurposing: Primary screen for A673 cells (AID 1347092); note: % is set by controls: 0 for no effect and ±100 for the full control effect; nearly all actives have a fitted effect of over 45% in size
Outline: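 Cell viability of A673 measured by CellTiter-Glo ATP luminescence after 48 hours compound exposure. Dilution series spanned 0.78 nM to 46 µM (MIPE, 11-point) or 0.59 nM to 46 µM (NPC, 8-point); bortezomib 2.3 uM positive control.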

[11] = qHTS of pediatric cancer cell lines to identify multiple opportunities for drug repurposing: Primary screen for SK-N-MC cells (AID 1347093);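 note: series mostly up to about 46 µM; plate controls were DMSO neutral control for no effect and bortezomib for full effect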
Outline: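 Metabolically active cells were quantified by ATP-dependent luminescence (CellTiter-Glo, 15 min at room temperature) following 48 h treatment. Cells had been plated at 500-1,000 per well and settled for 5 h beforehand.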

[12] = qHTS of pediatric cancer cell lines to identify multiple opportunities for drug repurposing: Primary screen for BT-37 cells (AID 1347094);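 note: series mostly up to about 57 µM; plate controls were DMSO for no effect and bortezomib for full effect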
Outline: (§2)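 CRCs from 8- or 11-point titrations (lowest final 0.59 nM NPC, 0.78 nM MIPE). Cell viability: CellTiter-Glo after 48 h incubation, 15 min room-temperature development, luminescence imaging.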

[13] = qHTS of pediatric cancer cell lines to identify multiple opportunities for drug repurposing: Primary screen for NB-EBc1 cells (AID 1347095);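 note: plate controls were DMSO neutral control for no effect and bortezomib for full effect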
Outline: as §2

[14] = qHTS of pediatric cancer cell lines to identify multiple opportunities for drug repurposing: Primary screen for U-2 OS cells (AID 1347096);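 note: plate controls were DMSO wells for no effect and bortezomib positive control wells for full effect; nearly all actives have a fitted effect of over 50% in size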
Outline: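 Viability after 48 h compound treatment at 37C, 500-1,000 cells/well, read as ATP luminescence with CellTiter-Glo. Primary screens used 11-point (MIPE, 0.78 nM-46 µM) or 8-point (NPC, 0.59 nM-46 µM) final concentrations; follow-up screens used 11-point dilutions.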

NC1=NC(=O)C(c2ccccc2)O1 (stereo not given)
inactive: Potency [1] | outcome [2] | Potency [3] | Potency [4] | Potency [5] | Potency [6] | Potency [7] | Potency [8] | Potency [9] | Potency [10] | Potency [11] | Potency [12] | Potency [13] | Potency [14]

CCN[C@@H](C)Cc1cccc(C(F)(F)F)c1
inactive: Potency [1] | outcome [2] | Potency [3] | Potency [4] | Potency [5] | Potency [6] | Potency [7] | Potency [8] | Potency [9] | Potency [10] | Potency [11] | Potency [12] | Potency [13] | Potency [14]

COc1c2c(cc3c1OCO3)CCN(C)C2
inactive: Potency [1] | outcome [2] | Potency [3] | Potency [4] | Potency [5] | Potency [6] | Potency [7] | Potency [8] | Potency [10] | Potency [11] | Potency [12] | Potency [14]

C=CCN1C[C@H](C)N([C@H](c2ccc(C(=O)N(CC)CC)cc2)c2cccc(OC)c2)C[C@H]1C
inactive: activity change, negative = cytotoxicity [1] -6.15% [at 9.29 µM] | outcome [2] | Potency [3] | Potency [4] | Potency [5] | Potency [6] | Potency [7] | Potency [8] | Potency [9] | Potency [10] | Potency [11] | Potency [12] | Potency [13] | Potency [14]

O=C1OC(c2ccc(O)c(S(=O)(=O)O)c2)(c2ccc(O)c(S(=O)(=O)O)c2)c2c(Br)c(Br)c(Br)c(Br)c21
inactive: Potency [1] | outcome [2] | Potency [3] | Potency [4] | Potency [5] | Potency [6] | Potency [7] | Potency [8] | Potency [9] | Potency [10] | Potency [11] | Potency [12] | Potency [13] | Potency [14]

Oc1ccc(Cl)cc1
inactive: Potency [1] | outcome [2] | Potency [3] | Potency [4] | Potency [5] | Potency [6] | Potency [7] | Potency [8] | Potency [9] | Potency [10] | Potency [11] | Potency [12] | Potency [13] | Potency [14]

CC(C)(C)NCC(O)c1cc(Cl)c(N)c(C(F)(F)F)c1 (stereo not given)
inactive: Potency [1] | outcome [2] | Potency [3] | Potency [4] | Potency [5] | Potency [6] | Potency [7] | Potency [8] | Potency [10] | Potency [11] | Potency [12] | Potency [14]

CCN[C@@H](C)Cc1ccccc1
inactive: Potency [1] | outcome [2] | Potency [3] | Potency [4] | Potency [5] | Potency [6] | Potency [7] | Potency [8] | Potency [10] | Potency [11] | Potency [12] | Potency [13] | Potency [14]

CNCC(=O)c1ccc(O)c(O)c1
inactive: Potency [1] | outcome [2] | Potency [3] | Potency [4] | Potency [5] | Potency [6] | Potency [7] | Potency [8] | Potency [9] | Potency [10] | Potency [11] | Potency [12] | Potency [14]

Nc1ccccc1C(=O)O
inactive: Potency [1] | outcome [2] | Potency [3] | Potency [4] | Potency [5] | Potency [6] | Potency [7] | Potency [8] | Potency [10] | Potency [11] | Potency [12] | Potency [14]

COc1cccc(C(=O)CCN[C@@H](C)[C@H](O)c2ccccc2)c1
inactive: Potency [1] | outcome [2] | Potency [3] | Potency [4] | Potency [5] | Potency [6] | Potency [7] | Potency [9] | Potency [12] | Potency [14]
active: Potency [8] 26.6 µM

[N-]=[N+]=CC(=O)OC[C@H](N)C(=O)O
inactive: Potency [1] | outcome [2] | Potency [3] | Potency [4] | Potency [5] | Potency [6] | Potency [7] | Potency [8] | Potency [9] | Potency [10] | Potency [11] | Potency [12] | Potency [13] | Potency [14]

COP(=S)(OC)Oc1cc(Cl)c(Cl)cc1Cl
inactive: Potency [1] | outcome [2] | Potency [3] | Potency [4] | Potency [5] | Potency [6] | Potency [7] | Potency [8] | Potency [10] | Potency [11] | Potency [12] | Potency [13] | Potency [14]

c1ccc2c(c1)sc1ccccc12
inactive: Potency [1] | outcome [2] | Potency [3] | Potency [4] | Potency [5] | Potency [6] | Potency [7] | Potency [8] | Potency [9] | Potency [10] | Potency [11] | Potency [12] | Potency [13] | Potency [14]

Nc1ccc([As](=O)(O)O)cc1
inactive: Potency [1] | outcome [2] | Potency [3] | Potency [4] | Potency [5] | Potency [6] | Potency [7] | Potency [8] | Potency [10] | Potency [11] | Potency [12]

CCC(C)(C)c1ccc(O)cc1
inactive: Potency [1] | outcome [2] | Potency [3] | Potency [4] | Potency [5] | Potency [6] | Potency [7] | Potency [8] | Potency [9] | Potency [10] | Potency [11] | Potency [12] | Potency [13] | Potency [14]

C[C@@H](N)[C@@H](O)c1ccccc1
inactive: Potency [1] | outcome [2] | Potency [3] | Potency [4] | Potency [5] | Potency [6] | Potency [7] | Potency [8] | Potency [9] | Potency [10] | Potency [11] | Potency [12] | Potency [14]

COP(=S)(OC)Oc1ccc(SC)c(C)c1
inactive: Potency [1] | outcome [2] | Potency [3] | Potency [4] | Potency [5] | Potency [6] | Potency [7] | Potency [8] | Potency [9] | Potency [10] | Potency [11] | Potency [12] | Potency [13] | Potency [14]

NC(=O)CS(=O)C(c1ccccc1)c1ccccc1 (stereo not given)
inactive: Potency [1] | outcome [2] | Potency [3] | Potency [4] | Potency [5] | Potency [6] | Potency [7] | Potency [8] | Potency [10] | Potency [11] | Potency [12] | Potency [13]

C[C@]12CC[C@@H]3c4ccc(OC(=O)N(CCCl)CCCl)cc4CC[C@H]3[C@@H]1CC[C@@H]2OP(=O)(O)O
inactive: Potency [1] | outcome [2] | Potency [3] | Potency [4] | Potency [5] | Potency [6] | Potency [7] | Potency [8] | Potency [10] | Potency [11] | Potency [12] | Potency [14]
